In the library only some 20% were active in any assay of this set; here they are far more common.
Pf growth 48h – Primary qHTS for delayed death inhibitors of the malarial parasite plastid, 48 hour incubation. P. falciparum luciferase growth in erythrocytes, 48 h. Potency, µM (titrated, usually from 28.7 µM), without a hit: at the highest dose activity change, negative = inhibition, usual class: inhibitors. actives 5.9% (n = 310,000); also: potency is read from the fitted curve at half-maximal effect; % is scaled to controls: 0 for no effect and ±100 for the full control effect
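First compound was added to culture medium, then infected red cells at 0.1% parasitemia and 2% hematocrit (final). After incubation at 37 C under 5% CO2, luciferase detection reagent was dispensed and light output recorded.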
Shiga toxin inh – A qHTS for Small Molecule Inhibitors of Shiga Toxin | inhibition, % at 38.7 µM | Vero cells, Shiga toxin protein synthesis inhibition reporter | AID 2315, 2010 | actives 9.2% (n = 290,000); in the data active = inhibition mostly above about 28%, no sharp cut-off; inactive = mostly below about 43%; also: 0% is about no effect
Pf growth 96h – Primary qHTS for delayed death inhibitors of the malarial parasite plastid, 96 hour incubation; P. falciparum luciferase reporter growth, 96 h; Potency, µM (titrated, usually from 28.7 µM), without a hit: at the highest dose activity change, negative = inhibition, actives largely listed as inhibitors; actives 6.9% (n = 320,000); AID 504834, 2011; also: potency is read from the fitted curve at half-maximal effect; % is scaled to controls: 0 for no effect and ±100 for the full control effect
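Compounds incubated with erythrocytes infected by luciferase-expressing P. falciparum (2% hematocrit, 0.05% parasitemia final) for 96 hours, 37 C in 5% CO2. Growth inhibition scored as decreased luciferase luminescence.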
HCMV antiviral – qHTS Assay for inhibitors of the human cytomegalovirus (HCMV). HFF cells, HCMV-luciferase reporter, 72 h; active compounds read low. activity change, negative = inhibition, % at 57.5 µM. actives 4.5% (n = 410,000). AID 1259415, 2018; in the data active = activity change below about -60%; inconclusive = no clear call, values can overlap the other calls; inactive = above about -39%; also: % is scaled to controls: 0 for no effect and ±100 for the full control effect
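Screen run at 2 compound doses on HFFs infected with reporter HCMV, MOI 1 PFU/cell. Luciferase activity from cell lysates at 72 h post infection gave inhibition relative to buffer-only and Salinomycin wells.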
CHX counter – Cycloheximide Counterscreen for Small Molecule Inhibitors of Shiga Toxin; cell reporter, cycloheximide protein synthesis inhibition counterscreen; max response, %; actives 12% (n = 300,000); AID 2314, 2010; in the data active = max response mostly above about 13%, no sharp cut-off; inactive = mostly below about 14%; also: read at 38.3 µM for the half of the compounds with a filed dose; 0% is about no effect
* hit, by the source's call; [ ] = remark or other dose. Unless noted, calls follow the shape of the dose curve; as a rule, active = well fitted inhibition curve with a large enough effect; inconclusive = small, poorly fitted or top-dose-only effect, or another doubt; inactive = no such curve, though single readings can be large or run the other way.

Results for CN(C)S(=O)(=O)c1ccc(C(=O)NCc2nnc(SCC(=O)c3ccccc3)o2)cc1 ?
Pf growth 48h: inconclusive; Shiga toxin inh: 8.7; Pf growth 96h: -4.1%; HCMV antiviral: -1.3; CHX counter: -1.7

Results for CCC1=Nc2cc(C(=O)NCCc3ccccc3)ccc2Sc2ccc(Cl)cc21 ?
HCMV antiviral: 4.2

How did C/C(=N\NC(=O)c1c(Br)c(C)nn1C)c1cccc(NC(=O)c2ccccc2C)c1 do in these assays?
Pf growth 48h: 27.5%; Shiga toxin inh: 60.4; Pf growth 96h: 10.3%; HCMV antiviral: inconclusive; CHX counter: -3.1

What do the screens show for `CC(Sc1nnc(-c2cccnc2)o1)C(=O)NC1CCCC1` (stereo unspecified)?
Pf growth 48h: 6.1%; Pf growth 96h: -19.6%; HCMV antiviral: 46.8

What do the screens show for `Cc1csc2nc(-c3cccc(NC(=O)c4ccc(S(N)(=O)=O)cc4)c3)cn12`?
HCMV antiviral: -16.0

How did O=C(Cn1ncc2c3ccccc3n(Cc3ccccc3)c2c1=O)N1CCC2(CC1)OCCO2 do in these assays?
Pf growth 48h: inconclusive; Shiga toxin inh: 30.4; Pf growth 96h: 0.8%; CHX counter: 29.4*

What do the screens show for `COc1ccc(CSc2ccc(-c3nc4ccccn4c3NCc3ccccc3)cc2OC)cc1`?
Pf growth 48h: 10.4µM*; Pf growth 96h: inconclusive; HCMV antiviral: -64.8*

Results for O=C(c1ccc2c(c1)OCO2)N1CCCc2ccccc21 ?
Pf growth 48h: 20.3%; Shiga toxin inh: 73.7*; HCMV antiviral: -18.0; CHX counter: 39.7*

What do the screens show for `CCOc1ccc(NC(=O)Cn2cnc3sc(C)c(S(=O)(=O)N4CCN(c5ccccc5OC)CC4)c3c2=O)cc1`?
HCMV antiviral: -1.4

Results for CN(C)CCCN(C(=O)c1ccco1)c1nc2cc3c(cc2s1)OCO3 ?
Pf growth 48h: 20.0%; Shiga toxin inh: 6.9; Pf growth 96h: 4.1%; HCMV antiviral: -34.1; CHX counter: 11.9*

How did CCc1ccc(NC(=O)c2ccc3ncsc3c2)cc1 do in these assays?
Pf growth 48h: 138.1%; Shiga toxin inh: 67.6*; Pf growth 96h: inactive; CHX counter: 44.0*

What do the screens show for `Cc1cccc(C(=O)Nc2ccccc2C(=O)OCC(=O)Nc2ccc(C#N)cc2)c1`?
Pf growth 48h: 13.0%; Shiga toxin inh: 54.5*; Pf growth 96h: 22.5%; HCMV antiviral: -6.1; CHX counter: 46.2*

Results for CCOc1ccc(/C=C/C(=O)c2c(O)c3ccccc3oc2=O)cc1 ?
Pf growth 48h: 25.5%; Shiga toxin inh: -7.5; Pf growth 96h: 105.6%; HCMV antiviral: -7.7; CHX counter: -2.0

How did O=C1/C(=C/c2ccncc2)N2CCC1CC2 do in these assays?
Pf growth 48h: 3.1%; Shiga toxin inh: 3.8; Pf growth 96h: 216.3%; HCMV antiviral: 3.8; CHX counter: -3.2

How did Cc1ccc(C2CC(c3cccs3)=NN2C(=O)CCl)cc1 (stereo unspecified) do in these assays?
Pf growth 48h: 13.1µM*; Shiga toxin inh: 42.7*; Pf growth 96h: 1.85µM*; HCMV antiviral: -101.4*; CHX counter: 42.7*

How did CCn1c(SCC(=O)O)nnc1-c1ccccc1OC do in these assays?
Pf growth 48h: 49.6%; Shiga toxin inh: 102.6*; Pf growth 96h: 11.1%; HCMV antiviral: 1.6; CHX counter: 48.9*

How did O=[N+]([O-])c1ccc(C[n+]2ccc(Cc3ccccc3)cc2)cc1 do in these assays?
Pf growth 48h: 3.7µM*; Shiga toxin inh: -11.2; Pf growth 96h: 34.8%; HCMV antiviral: -73.5*; CHX counter: 5.7

Results for O=C(NCc1ccccc1)C12CC3CC(CC(C3)C1)C2 ?
Shiga toxin inh: -4.6; Pf growth 96h: -23.3%; HCMV antiviral: 15.4; CHX counter: -4.5

What do the screens show for `c1ccc(-c2cc(-c3ccccc3)[n+](-c3ccccc3)c(-c3ccccc3)c2)cc1`?
Pf growth 48h: 0.294µM*; Shiga toxin inh: 7.2; Pf growth 96h: 0.37µM*; HCMV antiviral: -101.2*; CHX counter: -2.1

Results for COc1ccc(C2=NN(C(=O)CCC(=O)O)C(c3ccccc3)C2)cc1 (stereo unspecified) ?
Pf growth 48h: 6.3%; Shiga toxin inh: 5.4; Pf growth 96h: inconclusive; HCMV antiviral: 11.0; CHX counter: 9.3

Results for O=S(=O)(N/N=C\c1cn(-c2ccccc2)nc1-c1ccccc1)c1ccccc1 ?
Pf growth 48h: 7.0%; Shiga toxin inh: 17.4; Pf growth 96h: 98.3%; HCMV antiviral: -19.2; CHX counter: 12.7

How did CCN1C(=O)[C@H]2[C@@H](c3ccc(-c4cccc(Cl)c4)cc3)N[C@@](C)(C(=O)OC)[C@H]2C1=O do in these assays?
Pf growth 48h: 13.1µM*; Pf growth 96h: inconclusive; HCMV antiviral: 4.1

How did CCCCOc1ccccc1Cn1c(=O)sc2ccccc21 do in these assays?
HCMV antiviral: -2.5

How did CCOC(=O)c1cccc(NC(=O)c2ccc(NC(=O)C3CCCO3)cc2)c1 (stereo unspecified) do in these assays?
Pf growth 48h: inconclusive; Shiga toxin inh: 20.7; Pf growth 96h: 7.38µM*; HCMV antiviral: 24.5; CHX counter: 6.1

What do the screens show for `Cc1cc(O)cc(O)c1C(=O)Cc1ccccc1`?
Pf growth 48h: 15.4%; Shiga toxin inh: 17.1; Pf growth 96h: 27.8%; HCMV antiviral: -70.6*; CHX counter: 9.3

How did COc1ccccc1N1CCN(/N=C/c2cc(Br)ccc2F)CC1 do in these assays?
Pf growth 48h: 21.3%; Shiga toxin inh: 21.9; Pf growth 96h: 66.1%; HCMV antiviral: -28.2; CHX counter: 16.0*

What do the screens show for `N/C(=N\OC(=O)COc1ccc(Cl)cc1Cl)c1cccnc1`?
Pf growth 48h: 176.0%; Shiga toxin inh: 78.0*; Pf growth 96h: 1.8%; HCMV antiviral: 27.3; CHX counter: 53.6*

Results for Cc1cccc2sc(N(CCCN(C)C)C(=O)c3ccc(C(=O)c4ccccc4)cc3)nc12 ?
Pf growth 48h: 6.57µM*; Shiga toxin inh: -16.8; Pf growth 96h: -101.7%; HCMV antiviral: -72.2*; CHX counter: -11.9

What do the screens show for `CCOC(=O)c1c(N)n(CCN2CCCCC2)c2nc3ccccc3nc12`?
Pf growth 48h: inconclusive; Shiga toxin inh: -9.4; Pf growth 96h: 0.0%[5.75 µM]; HCMV antiviral: -25.7; CHX counter: -2.6

Results for O=C(N/N=C/c1cc([N+](=O)[O-])ccc1O)c1cccc(NC(=O)c2cccc(Cl)c2)c1 ?
Pf growth 48h: 2.33µM*; Shiga toxin inh: -3.1; Pf growth 96h: 2.0%; HCMV antiviral: inconclusive; CHX counter: 4.5

What do the screens show for `COc1ccc(N(CC(=O)NC2CCCCC2)C(=O)CNC(=O)c2ccco2)cc1OC`?
Pf growth 48h: -28.2%; Shiga toxin inh: 14.9; Pf growth 96h: -18.4%; HCMV antiviral: 3.3; CHX counter: 1.6

Results for COc1cc(NC(=O)C2CCCN2C(=O)OCc2ccccc2)cc(OC)c1 (stereo unspecified) ?
Pf growth 48h: 7.38µM*; Shiga toxin inh: -11.1; Pf growth 96h: 0.2%; HCMV antiviral: -5.4; CHX counter: -2.7

How did CCOCCCNC(=O)CC1Oc2ccc(C)cc2NC1=O (stereo unspecified) do in these assays?
Pf growth 48h: 11.9%; Shiga toxin inh: -2.8; Pf growth 96h: 20.4%; HCMV antiviral: inconclusive; CHX counter: -2.4

Source: PubChem BioAssay (National Center for Advancing Translational Sciences (NCATS))
